This is a sample that favours compounds with a hit; in the whole collection about 4% have one here.
GBA mod: human lysosomal glucosylceramidase modulation; P04062; purified enzyme, resorufin glucoside fluorescence (screen aimed at inhibitors), 20 min; Potency, µM; 48,000 compounds, 1.1% hits; AID 360; in the data active means potency below about 15 µM; inconclusive means mostly about 16 µM to 33 µM;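 further: the screen sought inhibitors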
Target sequence (P04062 whole entry, looked up): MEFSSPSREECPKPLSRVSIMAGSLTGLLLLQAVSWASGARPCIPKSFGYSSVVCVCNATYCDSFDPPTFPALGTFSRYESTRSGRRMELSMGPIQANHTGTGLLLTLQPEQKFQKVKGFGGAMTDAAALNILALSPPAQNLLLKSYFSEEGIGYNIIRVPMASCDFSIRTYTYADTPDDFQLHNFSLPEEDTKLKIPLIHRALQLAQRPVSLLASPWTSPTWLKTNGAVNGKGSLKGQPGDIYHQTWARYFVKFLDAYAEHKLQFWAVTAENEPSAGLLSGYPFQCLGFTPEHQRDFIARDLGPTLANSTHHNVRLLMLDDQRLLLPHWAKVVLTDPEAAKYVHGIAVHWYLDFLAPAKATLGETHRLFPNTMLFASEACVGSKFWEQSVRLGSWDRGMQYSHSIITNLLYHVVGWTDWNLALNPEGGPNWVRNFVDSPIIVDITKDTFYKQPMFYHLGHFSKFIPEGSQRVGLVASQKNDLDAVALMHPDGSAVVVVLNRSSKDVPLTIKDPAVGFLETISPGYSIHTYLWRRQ
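Compounds titrated against 0.2 nM normal enzyme, 30 uM resorufin beta-D-glucopyranoside substrate, citrate/phosphate buffer with taurocholate and tween-20, pH 5.9. Reaction ran 20 min at room temperature; fluorescence (Ex 548/Em 600) gave AC50.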
HEK293 cAMP cs: parental HEK293 cAMP activation (counter-screen) | parental HEK293 CNG cAMP sensor, membrane potential fluorescence | Potency, µM (doses to about 57.1 µM), for the others: top-dose activation, usual class: activators | 73,000 compounds, 2.5% hits | AID 938; active means well fitted activation curve with a large enough effect; inconclusive means small, poorly fitted or top-dose-only effect; inactive means no such curve, though single readings can be large or run the other way; further: % of control where 0% means no effect; nearly all actives have a fitted effect of over 55% in size
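Parental HEK 293 cells stably expressing a modified CNG channel (no TSHR) report cAMP rise as membrane depolarization. Membrane potential dye with 100 uM RO 20-1724 was loaded for 60 min at room temperature, then compound added for 30 min; fluorescence read at 590 nm.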
PK Bst: pyruvate kinase (B. stearothermophilus) modulation | purified pyruvate kinase, luminescence ATP production; ribose 5-phosphate activator present at AC10 | Potency, µM | 51,000 compounds, 1.2% hits | AID 361; in the data active means potency below about 11 µM; inconclusive means mostly about 12 µM to 25 µM;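 the screen sought inhibitors and activators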;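 further: scaled between full activation by ribose 5 phosphate and full inhibition by luteolin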
TSHR agonist: agonists of human thyroid stimulating hormone receptor; P16473; 73,000 compounds, 0.48% hits; HEK293-CNG-TSHR cells (CNG channel as cAMP sensor), membrane potential dye, cAMP; AID 926; Potency, µM (top dose mostly 57.1 µM), for inactives: at the top dose activation, usual class: activators; active means well fitted activation curve with a large enough effect in the main read-out, with a control signal flat, not every such curve was filed as active; inconclusive means small, poorly fitted or top-dose-only effect, or a change in a side signal; inactive means no such curve, though single readings can be large or run the other way; % of control where 0% means no effect;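 further: the control signal comes from parental cells without the receptor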
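cAMP rise detected as CNG-channel membrane depolarization by fluorescent dye (emission 590 nm), 30 min after compound, following 60 min dye loading containing 100 uM RO 20-1724 at room temperature. Cells: TSHR/CNG HEK 293, with parental CNG HEK 293 as control.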
An asterisk follows results filed as active; i = inactive; ? = inconclusive; nt = no result given; [ ] = another dose, or the depositor's remark. Potency means the concentration at half of the fitted maximal effect.

SMILES	GBA mod	HEK293 cAMP cs	PK Bst	TSHR agonist
COc1cccc2sc(N(C)c3ccccc3)nc12	>77	11%	8.1*	14%
Cc1cccc(-c2nnc(SCC#N)n2-c2ccccc2)c1	>77	14%	>57	13%
CCOC(=O)C1=C(C)OC(N)=C(C#N)C1c1cc2c(cc1Br)OCO2 (stereo unspecified)	>77	22%	>57	nt
O=C(CC(Nc1ccccc1)C(=O)O)c1ccccc1 (stereo unspecified)	>77	5%	10*	-4%
Cc1cccc(NS(=O)(=O)c2cc(C(=O)OCC(=O)Nc3cc(C)on3)ccc2C)c1	i	29%	>57	8%
CC1=C(C#N)C(C)C2=C(CC(C)(C)CC2=O)N1 (stereo unspecified)	nt	1%	nt	7%
N#Cc1nc(-c2ccc(OCc3ccc(Cl)cc3)cc2)oc1NCCCn1ccnc1	i	-11%	0.33*	-16%
Nc1cccc2cc(S(=O)(=O)Nc3ccc(C(=O)O)cc3)ccc12	nt	4%[11.4 µM]	nt	4%[11.4 µM]
COc1ccc(S(=O)(=O)N2CCn3c2nc2ccccc23)cc1	>77	30%	>57	27%
CC(C)(C)C(=O)[C@H]([C@@H](c1ccccc1)N1CCOCC1)N1CCOCC1	nt	25%[11.4 µM]	nt	11%[11.4 µM]
Cc1cc(C(=O)OCc2nnc(-c3ccccc3)o2)c(C)n1-c1ccccc1	>77	13µM*	>57	?
CCOC(=O)N/N=C1/C[C@@H](O)[C@@H](O)[C@@H]2[C@@H]3C(=O)N(c4cccc(Oc5ccccc5)c4)C(=O)[C@H]3CC[C@@H]12	nt	-6%[11.4 µM]	nt	5%[11.4 µM]
COc1ccc(CNc2cc(C)nc3ncnn23)c(OC)c1	>77	4µM*	>57	?
N[C@H](Cc1ccc(O)c(I)c1)C(=O)O	nt	2%	nt	-1%
O=C(CSCc1cnn(-c2ccccc2)c1-n1cccc1)NCCN1CCOCC1	i	12%	>57	6%
CCc1nnc(NC(=O)CSc2nnc(-c3ccccc3O)n2-c2ccc(C)cc2)s1	14*	?	>57	?
[Cu].[O-]/N=C1/C(=[OH+])Nc2ccccc21.[O-]Nc1c(O)[nH]c2ccccc12	nt	-1%[11.4 µM]	nt	-3%[11.4 µM]
O=C(Nc1ccc2c(c1)OCO2)c1nn(-c2ccccc2)c(=O)c2ccccc12	>77	25µM*	>57	?
COc1ccc(-n2c(C)nc3c(cnn3-c3ccc(C)c(C)c3)c2=O)cc1	nt	-1%	nt	13%
COc1cc(C2N(c3ccccc3)CCN2c2ccccc2)ccc1OC(C)=O	nt	7%	nt	3.2µM*
OC[C@@H](O)CNc1ncnc2ccccc12	nt	19%[11.4 µM]	nt	2%[11.4 µM]
CCc1nc2ccccc2c(C(=O)OC2CCOC2=O)c1C (stereo unspecified)	?	9%	>57	8%
Cc1cccc(Nc2nc(N)nc(CN3CCN(c4ccc(F)cc4)CC3)n2)c1	3.3*	1%	>57	-5%
CNc1nc(-c2ccc(N(C)C)cc2)nc2ccccc12	nt	-72%	nt	?
O=C(CN1C(=O)COc2ccc(Cl)cc21)Nc1ccc2c(c1)OCCO2	>77	2%	3.6*	15%
SMILES	GBA mod	HEK293 cAMP cs	PK Bst	TSHR agonist
COc1ccc(O[C@H]2C=C[C@@H](c3ccccc3)O[C@@H]2CON=C(C)C)cc1	nt	-1%[11.4 µM]	nt	14%[11.4 µM]
CC1CN(c2nn3c(=O)c4ccccc4nc3c3ccccc23)CC(C)O1 (stereo unspecified)	>77	?	?	?
CC(=O)OC(C)(C)N=Nc1ccc(Br)cc1	nt	7%[11.4 µM]	nt	nt
CN1CCN(CC(C)(C)NS(=O)(=O)c2ccc(Cl)cc2)CC1	14*	11%	>57	6%
CCOC(=O)c1cc(C#N)c(SCc2ccc(C#N)cc2)nc1C	>77	32µM*	>57	?
Nn1c(SCc2cn3ccsc3n2)nnc1-c1ccncc1	>77	0%	>57	4%
O=C1C[C@H]2C(=O)[C@@H]1[C@@H](C(=O)O)[C@H]2C(=O)O	nt	12%[11.4 µM]	nt	-4%[11.4 µM]
O=C(Nc1cccnc1)c1ccc(COCC(F)(F)F)cc1	5.1*	1%	>57	1%
COc1ccc2ccccc2c1C1CC(=O)N2CN(C)CSC2=C1C#N (stereo unspecified)	14*	8%	>57	5%
CC1(C)O[C@H]2C[C@@H]3[C@H]4CCC5=CC(=O)CC[C@@]5(C)[C@]4(F)[C@@H](O)C[C@@]3(C)[C@@]2(C(=O)CCl)O1	nt	12%[25.6 µM]	nt	4%[25.6 µM]
C[C@@H](C(=O)NCc1ccccc1)[C@H]1C[C@]1(C)[C@H](NC(=O)OCc1ccccc1)c1ccccc1	nt	16µM*	nt	?
O=C(O)COCCN1CCN([C@@H](c2ccccc2)c2ccc(Cl)cc2)CC1	nt	4%[25.6 µM]	nt	-1%[25.6 µM]
CC1CCN(C(=O)COC(=O)c2n[nH]c3ccccc23)CC1	>77	1%	nt	-10%
COC(=O)[C@@]1(Cc2ccccc2)[C@H]2c3cc(C(=O)N4CCCC4)n(CCc4ccccn4)c3C[C@H]2CN1C(=O)c1ccccc1	nt	16µM*	nt	?
C[N+]1(CCC[N+]2(C)C[C@H]3[C@H](C2)[C@H]2C=C[C@@H]3CC2)CCOCC1 (stereo partly specified)	nt	-11%[11.4 µM]	nt	-6%[11.4 µM]
CSc1nc2nc(C)cc(-c3ccccc3)n2n1	>77	-2%	>57	9%
COCCCN1C(=O)c2ccccc2C1C(=O)NC1CCCCCC1 (stereo unspecified)	>77	?	>57	?
Cc1cc(NC(=O)c2ccccc2NS(=O)(=O)c2c(C)c(C)cc(C)c2C)no1	>77	32µM*	>57	?
COc1cccc(OC)c1-c1nn2c(-c3ccccc3Cl)nnc2s1	nt	nt	7.3*	nt
O=C(Nc1ccccc1)N(CCCN1CCOCC1)Cc1ccccc1F	nt	18%	>57	9%
Nc1ccc(C(=O)C[C@H](N)C(=O)O)cc1O	nt	3%[11.4 µM]	nt	-5%[11.4 µM]
[O-][n+]1onc2c1CCc1c-2nc(-c2ccccc2)n1OCc1ccccc1	?	13µM*	>57	?
Cc1cccc(OCc2nc(C#N)c(N3CC(C)CC(C)C3)o2)c1 (stereo unspecified)	nt	6.3µM*	nt	?
CCN(CC)c1ccc(-c2nn3c(-c4cccnc4)nnc3s2)cc1	nt	nt	5.2*	nt
CCN1CCC[C@@H]1CNC(=O)c1c(OC)ccc(I)c1O	nt	9%	nt	-3%
SMILES	GBA mod	HEK293 cAMP cs	PK Bst	TSHR agonist
Cc1ccc(Cn2cccc(NC(=O)c3ccco3)c2=O)cc1	>77	16µM*	nt	?
Cc1nnc(C)c2c(C)n(-c3ccc(Br)cc3)c(C)c12	nt	4µM*	nt	?
CCc1c2c(nc3cccc(OC)c13)OC(CC)C2 (stereo unspecified)	nt	16µM*	nt	?
COc1ccc(OC)c2[nH]c(=O)c(CCNS(=O)(=O)c3ccc(Cl)cc3)cc12	>77	20%	4.3*	nt
NC(=O)c1cnn2c(C(F)(F)F)cc(-c3ccccc3)nc12	>77	1%	11*	12%
Clc1ccccc1C(Nc1cnccn1)Nc1cnccn1	nt	1%[11.4 µM]	nt	-2%[11.4 µM]
CCCCCCCCCCCCCCCC(=O)OC(CO)CO	nt	27%	nt	4%
O=C(N1CCCCC1)C1(c2ccccc2)CCOCC1	>77	16µM*	>57	?
COC(=O)Cn1c(C(=O)N2CCCC2)cc2c1C[C@H]1CN(C(=O)c3ccccc3)[C@@](Cc3ccccc3)(C(=O)OC)[C@@H]21	nt	20µM*	nt	?
Cc1cn([C@H]2C=C[C@H](CO)O2)c(=O)[nH]c1=O	nt	2%	nt	2%

Screening results: PubChem BioAssay, National Center for Advancing Translational Sciences (NCATS)
